Laboratory results: the supplement of paper PMC11018630
Where a name gives a salt, the structure may show the parent alone. ± gives the standard deviation of the averaged measurements.

Tested on: RDEB dermal fibroblasts EB119
Assay: day of extracellular matrix detachment from plate (days); higher = delayed detachment (less fibrotic matrix)
Conditions: compound concentration: 10 uM

Structure (SMILES) | day of extracellular matrix detachment from plate
OC(c1cc(C(F)(F)F)nc2c(C(F)(F)F)cccc12)C1CCCCN1 (centres undefined) [Mefloquine HCl] | 39
CCN(CC)CCCC(C)Nc1ccnc2cc(Cl)ccc12 (centres undefined) [Chloroquine Phosphate] | 35.3 ± 1.1
O=C1C(O)=C([C@H]2CC[C@H](c3ccc(Cl)cc3)CC2)C(=O)c2ccccc21 [Atovaquone] | 26 ± 1.4
O=C(O)CCCCCCCC(=O)O [Azelaic acid] | 26.3 ± 1.1
CN1CCC(COc2cnc(-c3cccc(Cn4nc(-c5cccc(C#N)c5)ccc4=O)c3)nc2)CC1 | 15.5 ± 3.5
Cc1cc(/C=C/C#N)cc(C)c1Nc1ccnc(Nc2ccc(C#N)cc2)n1 [Rilpivirine] | 39
CC(C)(CO)[C@@H](O)C(=O)NCCCO [D panthenol] | 26 ± 1.4
CCCN(CCC)C(=O)C1=Cc2ccc(-c3ccc(C(=O)N4CCCC4)cc3)cc2N=C(N)C1 [Motolimod (VTX-2337)] | 26 ± 1.4
CNC(=O)[C@H](Cc1ccccc1)NC(=O)[C@H](CC(C)C)[C@H](CSc1cccs1)C(=O)NO [Batimastat (BB-94)] | 18
COCCCOc1ccnc(C[S+]([O-])c2nc3ccccc3[nH]2)c1C (centres undefined) [Rebeprazole sodium] | 25
CCN(CCO)CCCC(C)Nc1ccnc2cc(Cl)ccc12 (centres undefined) [Hydroxychloroquine Sulfate] | 32
CCCCCCCCc1ccc(CCC(N)(CO)CO)cc1 [Fingolimod (FTY720) HCl] | 26 ± 1.4
CSc1ccc2c(c1)N(CCC1CCCCN1C)c1ccccc1S2 (centres undefined) [Thioridazine HCl] | 39
Nc1nc(NC2CC2)c2ncn([C@H]3C=C[C@@H](CO)C3)c2n1 [Abacavir sulfate] | 27
CCOC(=O)[C@H]1O[C@@H]1C(=O)N[C@@H](CC(C)C)C(=O)NCCC(C)C [Aloxistatin] | 25
CC(C)[C@H]1C(=O)N[C@@H](CCCNC(=N)N)C(=O)NCC(=O)N[C@@H](CC(=O)O)C(=O)N[C@H](Cc2ccccc2)C(=O)N1C [Cilengitide] | 4
O=C(O[C@H]1CN2CCC1CC2)N1CCc2ccccc2[C@@H]1c1ccccc1 [Solifenacin succinate] | 33.3 ± 1.1
C=CC[C@@H]1/C=C(\C)C[C@H](C)C[C@H](OC)[C@H]2O[C@@](O)(C(=O)C(=O)N3CCCC[C@H]3C(=O)O[C@H](/C(C)=C/[C@@H]3CC[C@@H](O)[C@H](OC)C3)[C@H](C)[C@@H](O)CC1=O)[C@H](C)C[C@@H]2OC [Tacrolimus (FK506)] | 20.7 ± 1.1
C[N+](C)(CCOc1ccccc1)Cc1ccccc1.O=C([O-])c1cc2ccccc2cc1O [Bephenium Hydroxynaphthoate] | 26 ± 1.4
